Data reported in publication PMC5700166.

Key:
Assay in all cases: protein-binding microarray (PBM); PBM: ~300 nM protein, 6 mM HEPES pH 7.8, 80 mM KCl, 0.5 mM EDTA, 0.5 mM EGTA, 6% glycerol, 35 ng/ul poly-dIdC, 1% milk, 1 h, room temperature; Ap Aiptasia and Nv Nematostella (sea anemones) / Co Capsaspora / Aq Amphimedon (sponge) / Dm Drosophila / Hu human; RHD is the Rel homology domain; high values mean tight binding
Details in all cases: dsDNA, one strand shown
[1] = biological target: T1, GST-Ap-NF-kB RHD (Exaiptasia pallida (Aiptasia), UniProt A0A913YAJ5 2-422)
T1 sequence: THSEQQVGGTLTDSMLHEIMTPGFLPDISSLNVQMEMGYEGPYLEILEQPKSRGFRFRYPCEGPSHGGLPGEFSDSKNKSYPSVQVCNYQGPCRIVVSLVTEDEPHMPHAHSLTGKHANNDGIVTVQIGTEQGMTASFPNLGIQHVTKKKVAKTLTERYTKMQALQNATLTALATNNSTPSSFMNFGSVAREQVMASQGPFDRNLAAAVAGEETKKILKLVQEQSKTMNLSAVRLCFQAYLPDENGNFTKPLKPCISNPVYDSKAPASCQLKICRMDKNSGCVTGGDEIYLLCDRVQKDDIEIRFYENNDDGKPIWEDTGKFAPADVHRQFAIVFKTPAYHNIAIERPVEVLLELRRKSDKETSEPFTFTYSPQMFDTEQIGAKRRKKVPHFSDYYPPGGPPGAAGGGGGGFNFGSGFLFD

[2] = biological target: T2, GST-Nv-NF-kB (Cys allele) (Nematostella vectensis, UniProt E5G601 2-411)
T2 sequence: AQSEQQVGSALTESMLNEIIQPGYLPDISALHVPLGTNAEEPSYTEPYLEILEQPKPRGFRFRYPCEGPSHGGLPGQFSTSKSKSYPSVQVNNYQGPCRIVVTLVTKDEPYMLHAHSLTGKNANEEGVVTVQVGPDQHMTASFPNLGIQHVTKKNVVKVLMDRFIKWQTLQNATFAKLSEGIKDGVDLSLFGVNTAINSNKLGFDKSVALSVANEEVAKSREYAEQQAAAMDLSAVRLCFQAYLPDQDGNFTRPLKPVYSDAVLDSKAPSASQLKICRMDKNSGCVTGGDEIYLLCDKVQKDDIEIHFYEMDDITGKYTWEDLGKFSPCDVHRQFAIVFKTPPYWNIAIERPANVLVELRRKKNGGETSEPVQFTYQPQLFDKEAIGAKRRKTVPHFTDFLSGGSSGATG

[3] = biological target: T3, GST-Co-NF-kB (Capsaspora owczarzaki, UniProt F1ARL5 200-546)
T3 sequence: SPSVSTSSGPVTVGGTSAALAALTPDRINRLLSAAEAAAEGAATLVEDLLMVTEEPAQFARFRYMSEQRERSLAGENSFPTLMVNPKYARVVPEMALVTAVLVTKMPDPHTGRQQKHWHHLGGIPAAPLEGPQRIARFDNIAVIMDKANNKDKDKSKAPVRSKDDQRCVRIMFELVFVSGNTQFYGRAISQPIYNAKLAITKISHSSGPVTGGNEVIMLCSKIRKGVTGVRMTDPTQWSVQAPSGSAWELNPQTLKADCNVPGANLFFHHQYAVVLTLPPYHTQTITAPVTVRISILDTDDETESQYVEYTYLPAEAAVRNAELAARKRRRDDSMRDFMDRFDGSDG

[4] = biological target: T4, GST-Dm-Relish (Drosophila melanogaster, UniProt Q94527 99-473)
T4 sequence: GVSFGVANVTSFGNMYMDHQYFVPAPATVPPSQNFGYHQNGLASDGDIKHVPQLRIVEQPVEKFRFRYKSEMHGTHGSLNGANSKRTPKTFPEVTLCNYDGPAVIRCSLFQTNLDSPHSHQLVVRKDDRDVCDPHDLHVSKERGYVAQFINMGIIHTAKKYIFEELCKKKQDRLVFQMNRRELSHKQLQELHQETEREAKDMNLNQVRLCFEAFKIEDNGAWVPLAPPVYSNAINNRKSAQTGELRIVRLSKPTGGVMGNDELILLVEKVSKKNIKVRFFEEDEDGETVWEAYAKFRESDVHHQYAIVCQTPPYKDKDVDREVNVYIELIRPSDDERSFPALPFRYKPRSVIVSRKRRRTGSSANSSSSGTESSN

[5] = biological target: T5, GST-Aq-NF-kB (Amphimedon queenslandica, UniProt A9Y5G7 2-389)
T5 sequence: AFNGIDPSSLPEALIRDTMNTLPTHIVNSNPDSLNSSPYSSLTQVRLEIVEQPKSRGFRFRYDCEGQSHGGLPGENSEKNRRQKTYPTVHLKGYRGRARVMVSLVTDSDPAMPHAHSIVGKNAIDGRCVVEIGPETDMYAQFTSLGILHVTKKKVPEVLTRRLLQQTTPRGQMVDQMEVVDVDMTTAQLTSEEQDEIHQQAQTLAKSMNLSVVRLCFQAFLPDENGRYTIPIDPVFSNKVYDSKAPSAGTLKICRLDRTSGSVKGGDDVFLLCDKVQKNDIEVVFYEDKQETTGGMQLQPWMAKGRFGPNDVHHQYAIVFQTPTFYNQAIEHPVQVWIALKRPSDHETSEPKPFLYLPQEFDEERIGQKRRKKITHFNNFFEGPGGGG

| Sequence | binding signal [1] [z-score] | binding signal [2] [z-score] | binding signal [3] [z-score] | binding signal [4] [z-score] | binding signal [5] [z-score] |
| --- | --- | --- | --- | --- | --- |
| CCGATTAACATCAAGCATCCCCCTGATGTTAATCGGGTCTTGATTCGCTTGACGCTGCTG | 4.92 | 5.03 | 4.28 | 3.89 | 4.87 |
| CCGATTAACATCACCCAGGGAAATGATGTTAATCGGGTCTTGATTCGCTTGACGCTGCTG | 1.54 | 2.66 | 2.73 | 1.46 | 2.69 |
| CCGATTAACATCAGAGTCCCCCCTGATGTTAATCGGGTCTTGATTCGCTTGACGCTGCTG | 5.97 | 5.02 | 7.33 | 5.14 | 4.89 |
| CCGATTAACATCAAAACTTCCCATGATGTTAATCGGGTCTTGATTCGCTTGACGCTGCTG | 3.04 | 3.7 | 2.63 | 4.52 | 4.42 |
| CCGATTAACATCACCCATCCCCCTGATGTTAATCGGGTCTTGATTCGCTTGACGCTGCTG | 4.59 | 3.91 | 3.26 | 2.93 | 3.73 |
| CCGATTAACATCAGTAACTCCCTTGATGTTAATCGGGTCTTGATTCGCTTGACGCTGCTG | 2.54 | 2.67 | 1.16 | 2.91 | 3.78 |
| CCGATTAACATCAGGGAGCTCCCTGATGTTAATCGGGTCTTGATTCGCTTGACGCTGCTG | 4.49 | 3.24 | 1.46 | 3.76 | 6.36 |
| CCGATTAACATCATCCCCCCCCATGATGTTAATCGGGTCTTGATTCGCTTGACGCTGCTG | 6.69 | 4.12 | 7.34 | 4.5 | 5.38 |
| CCGATTAACATCACAATACCCCCTGATGTTAATCGGGTCTTGATTCGCTTGACGCTGCTG | 7.39 | 4.51 | 4.26 | 4.2 | 4.87 |
| CCGATTAACATCAAAACAATCCCTGATGTTAATCGGGTCTTGATTCGCTTGACGCTGCTG | 2.49 | 3.19 | 1.41 | 2.25 | 4.66 |
